The record followed here is PubChem BioAssay AID2221 (Broad Institute, 2009).

SMILES strings stand for the structures. About 2,200 (0.76%) of roughly 290,000 compounds were called active. Cut-off read from the data, not from the text of the source: active = inhibition above about 30%; inconclusive = no clear call, values can overlap the other calls; inactive = below that. What follows is part of a selection rich in actives, with near analogues and random picks from the rest.

This experiment deals with Protein RecA (Mycobacterium tuberculosis (strain ATCC 25618 / H37Rv)) (UniProt P9WHJ3). Briefly: Mtb RecA intein splicing inhibitors, primary screen, biochemical, fluorescence, HTS (AID 2221).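 Note: 0% = vehicle wells and 100% = reference inhibitor control wells.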 Conditions: cell-free RecA intein splicing, active compounds read high, concentration not given here.
Sequence of Protein RecA (Mycobacterium tuberculosis (strain ATCC 25618 / H37Rv)) (P9WHJ3 whole entry, looked up): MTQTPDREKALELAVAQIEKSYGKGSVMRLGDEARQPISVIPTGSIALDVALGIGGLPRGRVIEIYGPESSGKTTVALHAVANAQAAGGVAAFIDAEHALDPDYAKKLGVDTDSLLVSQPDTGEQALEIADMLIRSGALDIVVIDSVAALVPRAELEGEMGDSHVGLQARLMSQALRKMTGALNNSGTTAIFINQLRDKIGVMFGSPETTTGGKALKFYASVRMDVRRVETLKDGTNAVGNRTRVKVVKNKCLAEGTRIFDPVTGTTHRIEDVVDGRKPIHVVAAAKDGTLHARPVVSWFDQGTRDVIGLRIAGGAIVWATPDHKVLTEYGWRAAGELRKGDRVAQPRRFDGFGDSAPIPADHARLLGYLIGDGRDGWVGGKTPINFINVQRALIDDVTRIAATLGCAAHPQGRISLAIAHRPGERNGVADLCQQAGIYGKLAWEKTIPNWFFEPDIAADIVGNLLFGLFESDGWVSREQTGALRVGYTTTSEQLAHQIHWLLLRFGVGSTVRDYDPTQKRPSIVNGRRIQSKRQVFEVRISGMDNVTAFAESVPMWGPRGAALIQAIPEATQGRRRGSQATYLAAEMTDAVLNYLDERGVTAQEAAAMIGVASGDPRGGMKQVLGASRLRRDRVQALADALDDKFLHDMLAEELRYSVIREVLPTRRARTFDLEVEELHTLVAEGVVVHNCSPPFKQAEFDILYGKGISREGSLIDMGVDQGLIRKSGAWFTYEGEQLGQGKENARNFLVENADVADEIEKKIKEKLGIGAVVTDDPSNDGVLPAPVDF
In the case of `COc1ccc(/C=C2/C(=O)OCc3cc(OC)c(OC)cc32)c(OC)c1`, the inhibition was -0.742% (inactive).

For `Cc1ccc(S(=O)(=O)CC(=O)Nc2nnc(C)s2)cc1`, the inhibition was -0.704% (inactive). Under `Cc1ccc(C(=O)COC(=O)CCN2C(=O)C3C4CC(C(Br)C4Br)C3C2=O)cc1` (stereo not drawn) stands 1.16% (inactive); under `COc1ccc(C2C(C#N)=C(N)Oc3cc(N)ccc32)cc1OC` (stereo not drawn), -13.5% (inactive). Under `C=CCN1C(=NC(=O)COc2ccccc2)SC2CS(=O)(=O)CC21` (stereo not drawn) stands -0.786% (inactive); under `O=C(COc1ccc(Cl)cc1Cl)NCCCNC(=O)c1cnccn1`, 1.17% (inactive); under `CC(C)(C)C1CCC(C(=O)NCC(c2cccs2)N2CCOCC2)CC1` (stereo not drawn), 4.62% (inactive).

`CCc1cccc(C)c1NC(=O)COC(=O)CNC(=O)c1cccs1`: the inhibition was -3.74% (inactive). Consider `CCCCCCCCCCOC(=O)Cn1c(COc2cccc(OC)c2)[n+](C)c2ccccc21`, for which the inhibition is 51.1% (active). For the molecule `CCOC(=O)CN1C(=O)C(=O)c2cc(C)ccc21`, the inhibition is 1.57% (inactive).

Take `O=C(COc1coc(CN2CCN(c3ccccc3F)CC2)cc1=O)N1CCc2ccccc21`: the inhibition was -2.58% (inactive). Next, `COCCN1CCN(C(=O)c2cc(COc3ccc(F)cc3Cl)on2)CC1`: -1.15% (inactive); `CCOC(=O)c1ccc(Nc2cc3ccccc3c(=O)[nH]2)cc1`: 62.4% (active); `COc1ccc(-n2nnnc2CNC(=O)c2ccc3ccccc3c2)cc1`: -1.28% (inactive). Under `Cc1ccc(C(=O)N/N=C/c2cccc3ccccc23)cn1` stands 0.625% (inactive). As for `Cc1ccc(Sc2cc(N3CCOCC3)nc(-c3ccccc3)n2)cc1`, the inhibition is -0.766% (inactive). With `C=CS(=O)c1sc(Cl)c(N2CCOCC2)c1[N+](=O)[O-]` (stereo not drawn), the inhibition is 33.8% (active). As for `CC(=O)N1CC(=O)N(CC(=O)Nc2ccc(Br)cc2)C1=S`, the inhibition is -3.4% (inactive). On to `COc1ccc(NC(=O)c2cc(-c3cc(OC)c(OC)c(OC)c3)nc3ccccc23)c(OC)c1`, for which the inhibition is 10.4% (inactive). Next, `CCCCOC(=O)CNc1nnc(SCC(=O)OCC)[nH]c1=O`: 77.5% (active); `Cc1ccccc1C(=O)N1CCC(C(=O)Nc2ccc(S(=O)(=O)N(C)C(C)C)cc2)CC1`: 0.242% (inactive); `CC(C)C(C)NC(=O)COc1nc2ccccc2nc1N(C)C1CCCCC1` (stereo not drawn): -2.05% (inactive). On to `Cn1c2ccccc2n2c(=O)c(=O)n(CC(=O)c3ccc(F)cc3)nc12`, for which the inhibition was -7.28% (inactive). Under `CSc1nnc(NC(=O)c2nc(S(=O)(=O)Cc3ccc(C)cc3)ncc2Cl)s1` stands 82.8% (active); under `COc1ccc(Nc2ncc(F)c(N3CCOCC3)n2)cc1`, -0.77% (inactive); under `Cc1nn(C)cc1/C=C1\CCC/C(=C\c2cn(C)nc2C)C1=O`, 1.91% (inactive). As for `CCOC(=O)c1c(NC(=O)CCl)sc(C(=O)N(CC)CC)c1C`, the inhibition was 46.7% (active). For the molecule `O=C(O)c1cccc(S(=O)(=O)Nc2ccc(O)cc2Sc2nc3ccccc3s2)c1`, the inhibition is -3.82% (inactive). Next, `O=S(=O)(c1ccc(-c2ccno2)s1)N1CCCCC1`: 0.0995% (inactive); `O=C(O)c1cccc(N2C(=O)Nc3ccccc3N2O)c1`: -5.4% (inactive).

On to `Cc1nn(C)c(C)c1NS(=O)(=O)c1ccc(OC(F)(F)F)cc1`, for which the inhibition was 0.692% (inactive). Consider `COC(=O)CC1=NN(c2nc(C)cc(C)n2)C(=O)C1`, for which the inhibition was 36.2% (active). On to `CCCCN1C(=O)/C(=C(/C#N)C(N)=O)c2ccccc21`, for which the inhibition is 1.79% (inactive). Under `CCCc1[nH]nc2c1C(c1ccc(OC(=O)c3ccco3)cc1)C(C#N)=C(N)O2` (stereo not drawn) stands 81.6% (active); under `N=C1/C(=C/c2cccn2-c2cccc([N+](=O)[O-])c2)C(=O)N=C2SC=CN12`, -0.963% (inactive); under `Cc1oc2cc([N+](=O)[O-])c(O)c([N+](=O)[O-])c2c1C(=O)c1ccc(Br)cc1`, 41.5% (active). As to `COc1cccc(/C=N/Nc2cc(C)nc(-c3ccccc3O)n2)c1O`, the inhibition is 38.8% (active). Next, `COc1ccc(-c2ccc(CCC(=O)O)n2NC(=O)c2ccc(C(C)(C)C)cc2)cc1`: 3.63% (inactive); `O=C(CN1CCN(C(=S)NC2CCCC2)CC1)Nc1ccc(Oc2ccccc2)cc1`: 5.42% (inactive). As to `CCC(c1nnnn1Cc1ccco1)N(CCc1ccccc1)Cc1cc2ccc(OC)cc2[nH]c1=O` (stereo not drawn), the inhibition was 16.5% (inactive). Under `CC(Oc1cccc(Cl)c1)C(=O)NC1CC(C)(C)NC(C)(C)C1` (stereo not drawn) stands 1.06% (inactive). Under `Cc1[nH][nH]c(=O)c1C(c1ccc(-c2ccc(Cl)cc2)o1)c1c(C)[nH][nH]c1=O` stands -2.86% (inactive). Next, `CC(=O)N1CCN(C(=O)C2(NC(=O)Nc3ccc(C)cc3)CCCCC2)CC1`: -0.697% (inactive); `CN(C)S(=O)(=O)c1ccc2oc(SCC(=O)Nc3ccccc3F)nc2c1`: -2.69% (inactive); `COc1ccc(N(C(=O)c2snc(C(N)=O)c2N)C(C(=O)NC2CCCC2)c2ccc(C)o2)c(OC)c1` (stereo not drawn): 5.96% (inactive). As to `CC(=O)c1c(C)c[nH]c1C`, the inhibition was 0.735% (inactive). Under `CCOC(=O)C1=C(CC)OC(N)=C(C#N)C1c1ccc(F)cc1F` (stereo not drawn) stands -3.52% (inactive). Next, `Cc1cc(C=O)c(C)n1-c1ccc(NC2CCCCC2)c([N+](=O)[O-])c1`: 15.3% (inactive). Next, `CC1=NN(c2ccccc2)C(=O)C1C(=O)c1ccc([N+](=O)[O-])cc1` (stereo not drawn): 5.51% (inactive).

As for `Cc1nnc(NC(=O)C(c2ccccc2)c2ccccc2)s1`, the inhibition is 1.12% (inactive). Next, `S=c1[nH]nc(-c2ccc(Cl)cc2)n1CC1CCCO1` (stereo not drawn): -1.85% (inactive); `O=C(CCc1nnc(CCCCc2ccccc2)o1)NC(c1cccnc1)C(F)(F)F` (stereo not drawn): -3.54% (inactive); `CC1CN(C(=O)CCC(=O)NCCCN2CCC(Cc3ccccc3)CC2)c2cc(Cl)ccc2O1` (stereo not drawn): 4.67% (inactive). Next, `COc1ccc(COC(=O)NC(C(=O)O)c2ccccc2)cc1` (stereo not drawn): -3.65% (inactive); `Cc1ccc(SCc2cc(=O)[nH]c(N3CCCCC3)n2)cc1`: 1.86% (inactive). As to `CCOC(=O)c1ccccc1C(=O)N1CCOCCOCCOCC1`, the inhibition was 0.452% (inactive). For `CC1=NN(c2ccc(Cl)c(C(=O)O)c2)C(=O)/C1=C/c1ccc(-c2ccccc2[N+](=O)[O-])o1`, the inhibition was 7.48% (inactive). Under `Cc1onc(-c2c(Cl)cccc2Cl)c1C(=O)c1c[nH]c(C(=O)NC2CC2)c1` stands 5.76% (inactive). Under `Cc1nn(Cc2ccccc2)c2c1C(c1ccccc1)C(C#N)=C(N)O2` (stereo not drawn) stands 66.3% (active); under `NCCCC[C@@H]1NC(=O)[C@H](CCC(=O)O)NC(=O)c2cc([N+](=O)[O-])cc(I)c2NCC[C@@H](C(N)=O)NC1=O`, 0.579% (inactive).

Take `CSCC[C@H](NC(=O)N1CCn2c1nc1ccccc12)C(=O)NC1CCCCC1`: the inhibition is 0.784% (inactive).

Consider `O=C(Nc1ccccc1)c1nnsc1S(=O)(=O)c1ccc(Cl)cc1`, for which the inhibition is 70% (active). Next, `O=C(Cc1c[nH]c2ccccc12)OCCOC(=O)Cc1c[nH]c2ccccc12`: 1.52% (inactive); `CCCc1[nH]nc2c1C(C1CC=CCC1)C(C#N)=C(N)O2` (stereo not drawn): 4.97% (inactive); `CCCn1nc(C(=O)NNC(=O)CSCC(=O)Nc2cc(C)on2)c2ccccc2c1=O`: 1.67% (inactive).

For the molecule `COc1ccc(-c2csc(Cc3nc(O)cs3)n2)cc1`, the inhibition was 8.96% (inactive). Regarding `CC(C)(C)C(=O)N1CCC[C@@]1(CO)C(=O)O`, the inhibition was -0.553% (inactive).

Regarding `COc1ccc(-c2nnc(SCC(=O)c3ccc4c(c3)OCCO4)o2)cc1`, the inhibition was 0.107% (inactive).

With `O=C1/C(=C/c2ccc3c(c2)OCO3)CCC/C1=C\c1ccc2c(c1)OCO2`, the inhibition is 30.4% (active).

Regarding `COc1ccc(N2CCN(C(=O)COc3ccc4c(C)cc(=O)oc4c3)CC2)cc1`, the inhibition was -4.41% (inactive). Next, `COc1ccc(-c2cc(C(=O)n3cnc4ccccc43)c3ccccc3n2)cc1`: 37.7% (active); `Cc1cc(NC(=O)CCC2COc3ccccc3O2)no1` (stereo not drawn): 2.09% (inactive); `CCOC(=O)c1c(-c2ccc(C)cc2)csc1/N=C(\C)C1=C(O)c2ccccc2C1=O`: -0.167% (inactive).

`O=C1NC(c2ccc(-c3ccccc3[N+](=O)[O-])o2)C(C(=O)c2ccc(Cl)cc2)C(O)(C(F)(F)F)N1` (stereo not drawn): the inhibition is 45% (active). Under `Cn1cnc2c1c(=O)n(Cc1ccccc1C#N)c(=O)n2C` stands -5.24% (inactive); under `CN(C(=O)CSc1nnc(N)s1)c1c(N)n(Cc2ccccc2)c(=O)[nH]c1=O`, -0.327% (inactive); under `CCCc1cc(=O)oc2c(C)c(OCC(=O)Nc3ccccn3)ccc12`, 0.212% (inactive). With `O=C(CCCN1C(=O)/C(=C\c2ccccc2)SC1=S)Nc1ccccc1O`, the inhibition was -1.47% (inactive).

For the molecule `CCN1CCN(c2ccc(NC(=O)c3cnccn3)cc2)CC1`, the inhibition was -0.413% (inactive). Under `CCn1c(=N)n(CC(=O)c2cccc(OC)c2)c2ccccc21` stands 5.77% (inactive). Next, `Cc1ccc(SCCSc2ncccn2)cc1`: -1.76% (inactive). `N#Cc1c(N)n(CCOC(=O)c2ccc(Cl)cc2)c2nc3ccccc3nc12`: the inhibition is 51.9% (active). Next, `S=C(Nc1ccc(Cl)cc1Cl)N1CCCC1`: -0.599% (inactive). Next, `CCOC(=O)C1=C(C)OC(N)=C(C#N)C1c1cncc(-c2ccc(F)cc2)c1` (stereo not drawn): 2.26% (inactive). Under `CCOC(=O)C1=C(c2ccccc2)NC(=S)NC1c1ccc(Cl)cc1` (stereo not drawn) stands 8.84% (inactive); under `CC(=O)Nc1ccc(N2C(=O)CC(Sc3nccc(C)n3)C2=O)cc1` (stereo not drawn), -1.08% (inactive); under `CCOC(=O)c1cc(S(=O)(=O)NCCc2ccc(OC)c(OC)c2)cn1C`, -0.521% (inactive). As for `COC(=O)C1=C(C)OC(N)=C(C#N)C1c1cc(OC)ccc1OC` (stereo not drawn), the inhibition was -1.82% (inactive).

For the molecule `COc1ccc(-c2[nH]nc3c2C(c2ccncc2)C(C#N)=C(N)O3)cc1` (stereo not drawn), the inhibition was 69.7% (active). Next, `CCN(CC)S(=O)(=O)c1ccc(Cl)c(NC(=O)c2ccncc2)c1`: -0.0873% (inactive). On to `CCOC(=O)C1Cn2c(nc3c(c2=O)C(C)(CC)Cc2ccccc2-3)S1` (stereo not drawn), for which the inhibition is -3.72% (inactive). Next, `CC(CCn1cccn1)NC(=O)CCc1nnc(CCc2ccccc2)o1` (stereo not drawn): 36.9% (active); `O=C(O)/C=C/C(=O)Nc1ccc(F)cc1F`: 0.519% (inactive).
